Sampled rows, rich in hits. Any-hit rate of the full collection: about 9.2%.
ELG1 genotox: genotoxicity induction in ELG1-luciferase HEK293T cells; HEK293T ELG1-luciferase reporter, luminescence, 16 h; Potency, µM (titrated, usually from 46 µM), inactives show at the top dose activity change, positive = activation, usual class: activators; actives 1.3% (n = 330,000); also: % of control where 0% means no effect; nearly all actives have a fitted effect of over 60% in size
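Screening used a luciferase reporter fused to human ELG1 in HEK293T cells. Luminescence was read on a CCD plate imager after 16 hr exposure and 30 min ONE-Glo incubation.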
SMN2 splice enh: enhancers of SMN2 splice variant expression; HEK293 SMN2-luciferase splicing reporter, luminescence, 30-36 h; actives 2.8% (n = 210,000); Potency, µM (titrated, usually from 46.1 µM), for inactives: at the top dose activity change, positive = activation, most hits filed as activators; AID 1458; also: % of control where 0% means no effect; nearly all actives have a fitted effect of over 55% in size
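HEK293 cells carry an SMN2 minigene-luciferase reporter in which exon 7 inclusion puts luciferase in frame. Cells were seeded at 2000 cells/well, attached for 10-12 hours, then exposed to compounds for 30-36 hours at 37C before ONE-Glo luminescence.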
NPC1 promoter act: NPC1 promoter activation | actives 2.4% (n = 320,000) | Potency, µM (series often up to 9.22 µM), for inactives: at the highest dose activation, hits mostly activators | AID 485313 | Huh7 NPC1 promoter luciferase reporter, 24 h; also: % of control where 0% means no effect; nearly all actives have a fitted effect of over 60% in size
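Luminescence from an NPC1 promoter-driven luciferase reporter in stably transfected Huh7 cells was measured after 24 h compound treatment at 37 °C, followed by 10 min ambient incubation with luciferase detection reagent.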
FLuc counter: firefly luciferase modulation, counter-screen for miR-21 project; purified FLuc, Km substrates, luminescence inhibition; actives 6.9% (n = 360,000); P08659; Potency, µM (series often up to 57.5 µM), without a hit: at the highest dose activity change, negative = inhibition, hits mostly inhibitors;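 also: plate controls were vehicle for no effect and reference inhibitor for full effect; nearly all actives have a fitted effect of over 55% in size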
Target sequence (P08659 whole entry, looked up): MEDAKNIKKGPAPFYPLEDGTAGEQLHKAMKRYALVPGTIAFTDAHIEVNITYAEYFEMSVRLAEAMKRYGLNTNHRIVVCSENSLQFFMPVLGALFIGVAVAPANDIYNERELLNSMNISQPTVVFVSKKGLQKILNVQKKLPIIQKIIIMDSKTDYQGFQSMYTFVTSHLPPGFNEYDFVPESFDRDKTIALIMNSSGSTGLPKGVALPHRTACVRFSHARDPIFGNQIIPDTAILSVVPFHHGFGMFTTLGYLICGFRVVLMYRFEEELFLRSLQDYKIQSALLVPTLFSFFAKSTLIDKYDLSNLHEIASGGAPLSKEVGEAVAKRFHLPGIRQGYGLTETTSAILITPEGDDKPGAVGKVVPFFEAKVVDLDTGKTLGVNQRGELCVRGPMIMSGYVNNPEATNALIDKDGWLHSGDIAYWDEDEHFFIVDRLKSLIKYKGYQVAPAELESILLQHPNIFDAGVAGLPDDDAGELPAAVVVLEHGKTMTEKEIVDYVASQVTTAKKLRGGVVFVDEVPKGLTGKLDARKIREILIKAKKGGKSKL
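Biochemical qHTS of compounds, final roughly 60 µM downward over six points, against 10 nM purified firefly luciferase using Km concentrations of substrates (10 uM D-luciferin, 10 uM ATP) in Tris acetate pH 7.5 buffer; luminescence output.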
ELG1 repair inh: inhibitors of ELG1-dependent DNA repair in HEK293T cells; HEK293T ELG1-luciferase reporter, luminescence, 16 h; DNA damage induced by 5-fluorouridine; Potency, µM (titrated, usually from 46.1 µM), inactives show at the highest dose activity change, negative = inhibition, hits mostly inhibitors; actives 2.3% (n = 330,000); also: % is scaled to controls: 0 for no effect and ±100 for the full control effect; nearly all actives have a fitted effect of over 55% in size
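Overnight (16 hr) co-exposure of 2,000 cells/well to 5-fluorouridine and compound at 37 °C preceded detection. Luciferase was quantified via ONE-Glo luminescence; loss of signal denotes inhibition.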
Rab9 promoter act: activators of Rab9 promoter | actives 2.8% (n = 320,000) | Potency, µM (series often up to 9.22 µM), for inactives: at the top dose activation, negative = inhibition, most hits filed as activators | AID 485297 | Huh7 Rab9 promoter-luciferase reporter, luminescence, 24 h; also: % of control where 0% means no effect; nearly all actives have a fitted effect of over 60% in size
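Quantitative HTS format; Huh7 Rab9-luciferase reporter cells (1500/well) receive compound 2 h post-plating, incubate 24 h at 37 °C, then get luciferase reagent for 10 min before luminescence reading.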
Active calls of the source: *; ? = inconclusive; nt = no result shown; [ ] = dose if it differs, or a comment. Calls follow the shape of the dose curve; as a rule, active = well fitted curve in the direction sought with a large enough effect; inconclusive = small, poorly fitted or top-dose-only effect, or another doubt; inactive = no such curve, though single readings can be large; an effect the other way counts as inactive or inconclusive. Potency is read from the fitted curve at half-maximal effect.

SMILES | ELG1 genotox | SMN2 splice enh | NPC1 promoter act | FLuc counter | ELG1 repair inh | Rab9 promoter act
CCc1ccc(-n2nc3cc(C)c(NC(=O)c4cc(OC)cc(OC)c4)cc3n2)cc1 | nt | 2% | nt | 1.3µM* | nt | nt
Cc1cc(C)c(NC(=O)COCc2cc(-c3cccs3)on2)c(C)c1 | nt | nt | nt | -11% | nt | nt
O=C(Nc1ccc(O)c(C(=O)O)c1)c1cccc(NC(=O)c2ccco2)c1 | -1% | nt | -1% | 11µM* | 3% | -5%
CC(=O)c1sc2nc(-c3ccco3)ccc2c1N | 21µM* | nt | ? | 3.8µM* | ? | ?
CCOC(=O)c1cnn(C(=O)c2ccccc2)c1N | 1% | -8% | -1% | 19µM* | 1% | 4%
Cc1ccccc1C(=O)OCc1nnc(-c2ccc(Cl)cc2)o1 | 8% | 11% | -1% | 19µM* | ? | 21%
COc1ccc2c(c1)sc1nc(-c3ccccc3)cn12 | ? | 0.4µM* | -14% | 0.034µM* | ? | ?
COc1ccc(-c2n[nH]c(=S)n2/N=C/C=C/c2ccccc2OC)cc1 | -1% | 25% | -4% | -13% | -16% | -3%
C=CC[C@@H](Cc1ccc(F)cc1)C(=O)OC[C@H]1CCCN1C(=O)[C@H](CC=C)CC(=O)N[C@H](CO)Cc1ccccc1 | -7% | nt | nt | nt | 23µM* | nt
COc1ccc(-c2c(C)c3ccc(O)c(CN4CCC(C)CC4)c3oc2=O)cc1OC | nt | nt | nt | 2% | nt | nt
CCc1ccc(CN2C(=O)c3ccccc3C2C(=O)NC2CCCCCC2)cc1 (stereo not given) | nt | -8% | nt | ? | nt | nt
CCN1C(=O)C(CC(=O)Nc2ccc(OC)cc2)N(CCc2ccccc2F)C1=S (stereo not given) | -8% | nt | -2% | 1% | 16µM* | -1%
CC(C)c1ccc(Nc2c(-c3ccc(N4CCOCC4)cc3)nc3ncccn23)cc1 | nt | 7% | nt | -7% | nt | nt
O=C(c1ccc(-c2ccc([N+](=O)[O-])cc2Cl)o1)N1CCOCC1 | ? | ? | 28% | 17µM* | ? | ?
O=C(/C=C/c1cccc([N+](=O)[O-])c1)c1ccc2c(c1)OCCO2 | ? | 18%[1.84 µM] | 14% | ? | ? | 3%
COc1ccc(OC)c(CNS(=O)(=O)c2ccc3c(c2)CCCN3C(C)=O)c1 | nt | nt | nt | -6% | nt | nt
Oc1ccc(C=Nc2ccccc2-c2nc3ccccc3[nH]2)c(O)c1 | ? | 14µM* | ? | 4.8µM* | ? | ?
Cn1c(N)c(C(=O)c2cc(-c3ccncc3)nc3ccccc23)c(=O)n(C)c1=O | ? | 12% | -2% | 24µM* | ? | 0%
O=C(c1ccco1)N1CCN(c2ncnc3c2[nH]c2ccc(Br)cc23)CC1 | -17% | -56% | -1% | ? | 23µM* | -8%
CCOc1cc(/C=C2\C(=N)N3N=CSC3=NC2=O)ccc1OS(=O)(=O)c1ccccc1 | -6% | nt | 1% | -19% | 1% | 0%
COc1ccccc1S(=O)(=O)Cc1ccc(C(=O)N2CCOCC2)o1 | 3% | ? | -2% | 0% | 16% | -2%
Cc1nnc2c(NC3CCCCC3)nc3ccccc3n12 | ? | nt | -1% | -2% | ? | -6%
CCOC(=O)C1(Cc2cccc(OC)c2)CCCN(C(=O)c2cc(C)[nH]n2)C1 (stereo not given) | -5% | nt | -3% | 1% | -17% | -2%
CCn1cc(Br)c(C(=O)Nc2ccc(C(=O)OC(C)C)cc2)n1 | -2% | -10% | ? | 15µM* | 14% | ?
Cc1cc(C)c(CN2CCN(C(=O)Cn3cnc4c(NCc5ccccc5)ncnc43)CC2)c(C)c1 | 1% | nt | nt | nt | 1µM* | nt
SMILES | ELG1 genotox | SMN2 splice enh | NPC1 promoter act | FLuc counter | ELG1 repair inh | Rab9 promoter act
CCCCCn1c(=O)[nH]c2cc(C(=O)N3CCN(c4ccc(C(C)=O)cc4)CC3)ccc2c1=O | -15% | nt | -25% | -5% | 5.8µM* | -26%
O=C(Nc1sc2c(c1C(=O)NCC1CCCO1)CCC2)c1cc(=O)c2cc(Cl)ccc2o1 (stereo not given) | nt | 2% | nt | 0% | nt | nt
O=c1cc(-c2ccccc2)nc2c(-c3ccccc3)c(C(F)(F)F)[nH]n12 | -12% | nt | -1% | ? | ? | -8%
O=C(Nc1nc2ccccc2n1CCOc1ccccc1Cl)c1ccccc1 | nt | 18% | nt | 4.8µM* | nt | nt
COc1ccc(-c2csc(N3C(=O)CNC3=S)n2)cc1 | 3.3µM* | 1.3µM* | 0.56µM* | 0.85µM* | ? | 0.5µM*
O=C(O)c1cccc(NC(=O)c2ccc3c(c2)C(=O)N(c2ccccc2)C3=O)c1 | 4% | nt | 2% | 0.27µM* | ? | -2%
CC(C)OC(=O)c1cccc(C(=O)Nc2cccc(NC(=O)c3cccc(C(=O)OC(C)C)n3)n2)n1 | -10% | 9% | -11% | 0% | 8.2µM* | -2%
O=C(/C=C/c1ccc(Br)o1)Nc1nccs1 | ? | 13µM* | 3.2µM* | ? | ? | 2.8µM*
CC(=O)Nc1ccc(/C(C)=N/NS(=O)(=O)c2ccc(C)cc2)cc1 | 1% | -18% | -2% | 3% | 2% | 0%
COc1ccc2cc(C(=O)/C=C/c3cc(OC)c(OC)c(OC)c3)ccc2c1 | -5% | nt | 1% | 21µM* | -16% | -4%
O=C(c1ccccc1-c1nc2ccccc2[nH]1)N1CCCCC1 | -1% | 8% | 0% | 3% | -1% | 1%
Fc1ccc(CSc2ccc(-c3ccc4c(c3)OCO4)nn2)cc1 | 13% | 7% | 2% | ? | ? | -4%
Cc1ccc(NC(=O)Nc2ccc(F)cc2)cc1Cl | 12% | ? | ? | 2.7µM* | ? | ?
Cc1cc(N2CCC(C)CC2)nc2cccc(O)c12 | 8% | -24% | 4% | 24µM* | 5% | 4%
COc1ccc(CCN2C(=O)c3cccnc3C2=O)cc1OC | 0% | -10% | -3% | -1% | 7% | 7%
O=C(Nc1cc(N2CCOCC2)ncn1)c1ccc(F)cc1 | 6% | nt | 14% | ? | ? | ?
O=C(Nc1ccc2ccccc2c1)c1onc2c1CCCC2 | ? | 8.9µM* | 0.4µM* | 0.95µM* | ? | 0.56µM*
COc1ccc(NC(=O)CCCSc2nc(-c3ccco3)cc(C(F)(F)F)n2)c(OC)c1 | nt | -17% | nt | -9% | nt | nt
COc1cc2c(cc1OC)CN(C(=O)CN1CCN(S(=O)(=O)c3ccccc3)CC1)CC2 | -4% | nt | -3% | 1% | -6% | -10%
Cc1ccc(-c2nc(CS(=O)(=O)CC(=O)NC(C)CCc3ccccc3)c(C)o2)cc1 (stereo not given) | nt | -5% | nt | -18% | nt | nt
CC1CCCCC1NC(=O)C(C)N1C(=O)c2ccccc2C1=O (stereo not given) | 1% | nt | 0% | 2% | 9% | -3%

Compound activity (PubChem BioAssay)
